# ChEMBL document CHEMBL3988442, “University of Dundee, Small-Polar-MMV Screening Library” (2021)
# Hit rate of the full screen: of about 48,000 compounds, about 13,000 (27%) showed an effect of 50% or more. Some of the results follow.
# System: Wolbachia pipientis
# Experiment: Anti-Wolbachia Cell-Based Screen
# Assay type: functional
# Set-up: scale not given: in the data most compounds retested in dose-response had high values
# Conditions: 5 µM
row,Structure (SMILES),Percent Effect [%]
1,O=C(O)c1cc(-n2cc3c(n2)CCC3)cc(S(=O)(=O)N2CCOCC2)c1,-7.127
2,Cc1nnn2c1COCC(CNCc1nccs1)C2.O=C(O)C(F)(F)F (stereo unspecified),-0.1911
3,COc1ccc(NC(=O)c2nc3ccccc3n(C)c2=O)c(OC)c1,115.5
4,O=C(O)C(F)(F)F.O=C(c1ccco1)N1CC[C@H]2[C@H]1CC(=O)N2c1cccnc1,-20.41
5,CC(NC(=O)NCCCO)c1ccc2c(c1)OCCO2 (stereo unspecified),6.207
6,OCC1(O)CCN(Cc2ccc(C3CCCCO3)o2)CC1 (stereo unspecified),2.159
7,O=C(C1CC1)N1CCCCCC1C1CCN(c2ncccn2)CC1 (stereo unspecified),-21.65
8,COc1ccc(-c2noc([C@@H](C)NS(=O)(=O)CC(C)C)c2C(=O)O)cc1,-11.95
9,COc1ccc(CN2CC(O)CN(C(=O)c3ccccc3)CC2=O)cc1 (stereo unspecified),119
10,O=C(CN1C(=O)c2ccccc2C1=O)N1CCOC2(CCOCC2)C1,-3.799
11,O=C(CC1CCCC1)NCCn1ccc(-c2ccncc2)n1,-13.95
12,O=C(COc1ccccc1O)N1CCOC(C(F)(F)F)C1 (stereo unspecified),13.92
13,COc1cccc(Cl)c1-c1cc(CN)ccc1F,-5.951
14,CN(C)c1cc2c(nn1)CCN(C(=O)C1COc3ccccc3C1)C2 (stereo unspecified),-4.709
15,Cc1nonc1CN(C)Cc1cnn(-c2ccc(Cl)cc2)c1,133.6
16,Cc1ccc(-c2cc(C)nc(C3CCCN3S(C)(=O)=O)n2)cc1 (stereo unspecified),112.5
17,CCOCC(=O)Nc1ncc(I)cc1C,-8.606
18,CCc1nccn1C1CCCN(C(=O)c2ccnc(C)n2)C1 (stereo unspecified),1.971
19,Cc1nc(C)n(CC2CCCN(Cc3ccc4c(c3)OCCO4)C2)n1 (stereo unspecified),92.75
20,CC(C)N(C)C(=O)c1ccc(Cl)c(NC(=O)C2CCC2)c1,2.877
21,CC(C)c1noc(CCCC(=O)NCCOc2ccccc2)n1,-1.504
22,CC(C)(C)c1cc(NC(=O)CN2CCCC2Cn2cncn2)on1 (stereo unspecified),8.198

row,Structure (SMILES),Percent Effect [%]
1,Cc1ccccc1C(C)NC(=O)CN1CCN(Cc2ccc(Cl)s2)CC1 (stereo unspecified),-0.8834
2,CCC(NC(=O)c1cnc(N(C)C)nc1C)c1ccc(S(C)(=O)=O)cc1 (stereo unspecified),-15.6
3,COCCN1CCCC12CCCN(c1nncs1)C2 (stereo unspecified),14.36
4,CS(=O)(=O)N[C@@H]1CN(Cc2ccco2)C[C@@H]2CCCO[C@@H]21.O=C(O)C(F)(F)F,1.285
5,Cc1ccc(Oc2ncccc2CNC(=O)NC2CCCCC2)cn1,-14.6
6,CC(C)(C)CCNC(=O)c1ccc(Cl)c(NS(C)(=O)=O)c1,-2.179
7,O=C(NCCn1cccc1)C(c1ccccc1)N1CCCC1 (stereo unspecified),123.6
8,CC(C)c1nnc(CN(C)C(c2ccc(F)cc2)c2cccnc2)o1 (stereo unspecified),1.551
9,N#Cc1ccc(N2CCC3(CCC(=O)N3Cc3ccncc3)CC2)nc1.O=C(O)C(F)(F)F.O=C(O)C(F)(F)F,101
10,Cc1noc(C)c1CN(C)C(=O)c1ccc(NC2CC2)nc1,-0.4037
11,CCCc1nccn1-c1cccc(CN2CCCC2)c1,-15.07
12,CC(C)c1nnc2n1CCN(C(=O)c1cccc(OCC(N)=O)c1)C2,-10.94
13,CCn1cc(CN(C)S(=O)(=O)N2CCCC2c2ccco2)cn1 (stereo unspecified),-4.974
14,CC(C(=O)N1CCc2sccc2C1)N1CCCN(C2CC2)CC1 (stereo unspecified),6.579
15,CCN1CCN(C2(C(=O)NC3CCCC3)Cc3ccccc3C2)CC1,34.09
16,CCS(=O)(=O)N1CCCn2c(nc(CN3CCCC3)cc2=O)C1,124.6
17,COc1cccc(C(=O)NS(=O)(=O)c2cccc(C#N)c2)c1,105.7
18,O[C@H]1[C@H](n2cc(-c3cccnc3)nn2)c2ccccc2C12CCNCC2,12.4
19,COc1ccc(CN2C[C@@H]3CN(S(=O)(=O)C4CC4)C[C@@H]3C2=O)cc1,-20.01
20,Cn1nc(CN2CCCC2)c2c1CN(c1cnccn1)CC2.O=C(O)C(F)(F)F.O=C(O)C(F)(F)F,110
21,CNc1cncc(C2CCN(C(=O)c3cnco3)CC2)n1,87.6
22,CCOCC(O)CN1CCN(C(=O)c2cc(C)ccc2OC)CC1 (stereo unspecified),91.25

row,Structure (SMILES),Percent Effect [%]
1,N#Cc1c(N)nc2c(c1-c1cnc(N3CCCC3)nc1)COCC2,84.51
2,Cn1ncc2c1C(COCC1CC1)CN(CC1CC1)C2 (stereo unspecified),3.494
3,COc1ccccc1CNCCc1cccc(C(N)=O)c1,-10.3
4,CCCn1cc(NC(=O)c2cccc(CN3CC=CC3)c2)nn1,-66.35
5,CNc1nc(C)c(C(=O)N2CCCCC2CCc2ccc(O)cc2)s1 (stereo unspecified),-31.11
6,CCn1ccc(C(=O)NCCCN2CCOCC2)n1,-2.896
7,CCN(CC1CCOC1)C(=O)c1cccnc1N1CCOCC1 (stereo unspecified),-1.739
8,CCOCC1CN(C(=O)c2cc(C)oc2C)Cc2c1cnn2C.O=C(O)C(F)(F)F (stereo unspecified),4.422
9,COC(=O)C1CCN(C(=O)c2cccc(NS(C)(=O)=O)c2C)CC1,5.787
10,CO[C@H]1CCN(S(=O)(=O)c2cn(C)cn2)[C@H]1Cc1ccncc1,-4.113
11,COc1cc(-c2cc(C3CCOC3)c(C#N)c(N)n2)ccc1O (stereo unspecified),-3.198
12,CC(=O)c1cc(CC(=O)NCc2cccc(F)c2F)cs1,-6.344
13,COc1ccc(C)cc1CC(=O)Nc1cc(C)n[nH]1,4.97
14,CN(C)C(=O)N1C[C@H]2CCC[C@@]2(COc2ccccn2)C1.O=C(O)C(F)(F)F,-14.43
15,CNC(=O)CN1CCO[C@H]2CN(CC3CCOCC3)C[C@H]21.O=C(O)C(F)(F)F.O=C(O)C(F)(F)F,-17.71
16,COCCCn1ccc(NC2CCOCC2)n1,12.54
17,COCCNS(=O)(=O)c1ccc(Cl)c(C(=O)N(C)Cc2ccsc2)c1,14.25
18,CCc1cc(N2C[C@H](C3CC3)[C@@H](N)C2)nc(N2CCOCC2)n1,-5.197
19,c1[nH]c(CC2CCCC2)nc1CN1CCCC2(CCOC2)C1 (stereo unspecified),-3.102
20,Cc1nc(N2CCCC2)nc2c1CN(C(=O)N(C)C)CC2,100.4
21,CN(C)Cc1cnc(C2CCN(C(=O)c3cc(F)cc(F)c3)C2)[nH]1 (stereo unspecified),116.9
22,O=C(O)c1ccccc1-c1ccc(CN2CCC(CO)CC2)cn1,112.1

row,Structure (SMILES),Percent Effect [%]
1,O=C(c1ncccc1O)N1CCc2c(nc(-c3ccncc3)[nH]c2=O)C1,-0.3257
2,CCC(=O)N1CCN(C(=O)Nc2cccc(N3CCOCC3)c2)CC1,-13.34
3,CCc1cnc(N2C[C@H]3CN(Cc4ccc(OC)cc4)C(=O)[C@H]3C2)nc1,-6.562
4,Cc1cc2c(c(=O)n1CCC(=O)O)C=CC(C)(C)O2,159.6
5,Cc1nnc2n1CCN(Cc1csc(COc3ccccc3)n1)C2,109.3
6,Cc1nn(C)c(N2CCOCC2)c1CNC1CCS(=O)(=O)C1 (stereo unspecified),-13.17
7,O=C(CCc1ccc(Cl)s1)N1CCCC(n2cncn2)C1 (stereo unspecified),2.271
8,Cc1ccc(C(=O)N2CCn3cnc(COCC4CC4)c3C2)cn1.O=C(O)C(F)(F)F,-1.031
9,O=C(NC1CC1)N1CCOC2(CCCN(c3cccc(F)c3)C2)C1 (stereo unspecified),-2.504
10,CN1CCO[C@@H]2CN(S(=O)(=O)c3ccccc3)CC[C@@H]2C1.O=C(O)C(F)(F)F,-5.775
11,CCn1c(N)nc2cc(C(=O)N3CCN(c4nccs4)CC3)cnc21,5.725
12,COCCN(Cc1ccccn1)C(=O)c1ccc(=O)n(C)c1,4.944
13,O=C(NC[C@H]1OC[C@@H](NC2COC2)[C@@H]1O)Nc1ccccc1,4.366
14,CCN(CC)Cc1ccc(C(=O)N2CCCC2c2cnn(C)c2)o1 (stereo unspecified),101.4
15,Cc1noc(C)c1S(=O)(=O)N1CCc2nc(C3CCNCC3)ncc2C1.Cl,92.39
16,CC(CNC(=O)N1CCN(CC(F)F)CC1)Cc1cccs1 (stereo unspecified),5.816
17,COCCN1CCO[C@@H]2CN(Cc3cc(OC)cc(OC)c3)C[C@@H]2C1.O=C(O)C(F)(F)F.O=C(O)C(F)(F)F,4.168
18,C[C@H]1CN(C(=O)c2cccnc2)C[C@@]12CCN(CCN1CCCC1)C2=O,107.9
19,CSCCc1c(-c2ccccc2)ncn1CC(C)(C)N1CCOCC1,0.5421
20,N#Cc1cccc(CNC(=O)NC2CCN(CC(F)F)CC2)c1,-0.5422
21,COCCn1ccnc1C1CCCN(c2ncnc3c2CCC3)C1 (stereo unspecified),-0.4091
22,O=C(Cc1cn2ccsc2n1)N1CCCC(n2cncn2)C1 (stereo unspecified),-11.33

row,Structure (SMILES),Percent Effect [%]
1,Cc1ccccc1N1CCN(C(=O)Cn2ccnc2)CC1=O,-5.789
2,C[C@@H]1C[C@H]2CN(C(=O)C3=CCCCC3)C[C@H]2O1,0.662
3,Cn1cc(C2CCCN2Cc2csc(C(C)(C)C)n2)cn1 (stereo unspecified),3.745
4,O=C(Nc1ccccc1)N1CCC2(CC(=O)N(c3ccsc3)C2)C1 (stereo unspecified),106
5,CCC(NC(=O)c1nn(C)cc1C(=O)O)c1ccc(C)cc1 (stereo unspecified),104.3
6,c1cnc(NCC2Cn3nnc(-c4ccsc4)c3CO2)nc1 (stereo unspecified),-8.794
7,O=C(NC1CC2(CCN(CCO)CC2)c2ccccc21)c1ccncc1.O=C(O)C(F)(F)F.O=C(O)C(F)(F)F (stereo unspecified),-8.101
8,N#CCCN(C(=O)CN1CCCC1C1CCCCC1)c1ccccc1 (stereo unspecified),-8.996
9,Cc1cccc(C(=O)N2CCCCC2c2ccc(CN(C)C)cc2)c1 (stereo unspecified),14.25
10,Cl.c1cc(NCc2ccncc2)nc(C2CCCN2)c1 (stereo unspecified),109.1
11,O=C(NCCn1nc(-n2cncn2)ccc1=O)c1ccccc1Br,41.16
12,CC(C1CC1)N(C)C(=O)c1ccc(-n2ncc(C#N)c2N)cc1 (stereo unspecified),117.6
13,CC(O)CN1CCC(CN(C)Cc2cc(C#N)ccc2F)CC1 (stereo unspecified),-5.082
14,O=C(c1ccc2sccc2c1)N1CCC(C(=O)O)(n2ccnc2)CC1,-1.881
15,CC(C)(C)c1cn(C2CCN(C(=O)c3cnccn3)CC2)nn1,-4.102
16,COc1cccc(OC)c1CN1CC(=O)N(c2ccc(C)cc2)CC1C (stereo unspecified),7.242
17,CC(=O)NCC(=O)N1Cc2cc(C#N)ccc2C1c1cnco1 (stereo unspecified),-4.617
18,Cc1cnccc1CN1Cc2ccccc2O[C@]2(CC[C@H](CO)CC2)C1,131.4
